DAX1 inh-1 = inhibits human nuclear receptor DAX1. inhibition, % at 6.75 µM. P51843. HEK293 Gal4-DAX1 luciferase reporter, luminescence. hit rate 0.99% among 340,000. AID 504766;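 active = inhibition above the mean over all tested compounds plus 3 SD, cut at about 4.2% in these data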;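 note: 0% = DAX1-transfected cells with DMSO and 100% = empty-vector control cells with DMSO; inhibition shows as a rise in luminescence from relieved DAX1 repression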
Target sequence (P51843 207-470 limits assumed): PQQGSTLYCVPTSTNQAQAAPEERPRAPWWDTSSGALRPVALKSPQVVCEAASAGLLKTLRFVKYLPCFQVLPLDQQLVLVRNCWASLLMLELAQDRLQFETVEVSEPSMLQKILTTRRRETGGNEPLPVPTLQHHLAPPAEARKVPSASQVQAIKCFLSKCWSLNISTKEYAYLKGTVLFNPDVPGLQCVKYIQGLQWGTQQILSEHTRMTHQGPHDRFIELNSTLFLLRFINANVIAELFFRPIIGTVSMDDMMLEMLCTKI
hcDAF12 agonist = activates DAF-12 receptor from parasite H. contortus. HEK293 hcDAF-12 lit1-tk-luc reporter, luminescence; 0% DMSO, 100% Δ7-dafachronic acid. activation, % at 6.8 µM. hit rate 1.4% among 370,000. AID 652067;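 active = activation above the mean of all tested compounds plus 3 SD, cut at about 5.5% in these data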;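 note: 100% = response to 3 µM Δ7-dafachronic acid high control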
ssDAF12 agonist = activators of S. stercoralis DAF-12 nuclear receptor. hit rate 1% among 370,000. activation, % at 6.8 µM. AID 652126. HEK293 ssDAF-12/GRIP1 lit1-tk-luc reporter, luminescence; % of 3 µM dafachronic acid response;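 active = activation above the mean over all tested compounds plus 3 SD, cut at about 0.9% in these data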;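 note: 0% = DMSO-only wells and 100% = 3 µM delta7-dafachronic acid wells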
FXN GAA850 act = activators of GAA850 frataxin (FXN) promoter. AID 540364. HEK293 lucGAA850 FXN promoter luciferase reporter, 24 h; percent of 10 µM SAHA response. hit rate 0.56% among 360,000. activation, % at 6 µM;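 active = activation above the average of all compounds screened plus 3 SD, cutoff fixed separately per campaign, cut at about 7.5% in these data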;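 note: 0% = DMSO wells and 100% = 10 µM SAHA wells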
DAX1 inh-2 = DAX1 (NR0B1) inhibition, primary screen. AID 652010. HEK293T StAR-luciferase reporter, SF-1/DAX-1 repression relief. inhibition, % at 6.8 µM. hit rate 1.1% among 370,000;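 active = inhibition above the mean over all tested compounds plus 3 SD, cut at about 3.6% in these data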;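 note: 0% = DAX-1 cells with DMSO and 100% = cells lacking DAX-1 with DMSO; higher inhibition means more luminescence from relief of DAX-1 repression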
hgDAF-12 ag = activates the H. glycines DAF-12 receptor ligand-binding domain; HEK293 GAL4-hgDAF12 UAS-luciferase reporter, agonist luminescence; normalized to butyrate control; activation, % at 6.8 µM; hit rate 1.8% among 370,000; AID 687014;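 active = activation above a cutoff set at the mean of all screened compounds plus 3 SD, cut at about 10% in these data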;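 note: 0% = DMSO wells and 100% = sodium butyrate wells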
Active calls of the source: *; nt = no result given. Most compounds without a hit are left out; they make up all but 4.5% or so of the library.

SMILES	DAX1 inh-1	hcDAF12 agonist	ssDAF12 agonist	FXN GAA850 act	DAX1 inh-2	hgDAF-12 ag
CCCCNC(=O)C[C@H]1C[C@@]2(C(=O)OC)C(=C[C@H](C3CCCC3)O[C@@H]2C)N(CCC2=CCCCC2)C1=O	nt	3	-1	nt	-1	-1
COc1cccc(S(=O)(=O)N(C)C[C@@H]2Oc3ncc(Br)cc3C(=O)N([C@H](C)CO)C[C@@H]2C)c1	nt	-2	1.2*	nt	0	-3
COc1cccc(NC(=O)CN(C)CC(=O)Nc2ccc3c(c2)OCO3)c1	-1	-2	-1	1	1	-2
Cc1ccc(S(=O)(=O)/N=C(/Nc2ccccc2C)c2ccccc2)cc1	0	-1	-1	3	-1	0
O=C(Nc1ccc(Cl)cc1)c1ccc2ncsc2c1	1	1	-1	3	1	7
COc1ccc(CN2CCN(CCSc3ccc(C)cc3)CC2)c(OC)c1OC	-1	0	-2	2	-1	-5
O=C(/C=C/NNC(=O)c1ccccc1)c1ccc([N+](=O)[O-])cc1	4.4*	-1	-2	0	0	2
COc1ccccc1-n1cc(-c2ccc(Cl)cc2)[nH]c1=O	0	6.4*	-1	2	0	-1
CC(CN1CCCCC1)C(=O)NN (stereo unspecified)	0	-1	-1	4	0	-1
CCC(=O)Nc1ccc(NC(=S)NC(=O)c2cc3ccccc3o2)cc1	0	1	-1	4	-1	1
O=C(Nc1ccc2c(c1)OCCO2)c1ccc(Br)o1	1	4	0	2	2	12*
COc1ccc(-c2cc(C(=O)Nc3ccc(C(N)=O)cc3)c3ccccc3n2)cc1	0	1	-1	2	1	11*
CC(CNC(=O)CCc1nnc(CCC2CCCCC2)o1)c1ccccc1 (stereo unspecified)	5.6*	0	-1	1	0	4
C/C(=N\N1C(=O)c2ccccc2NC1c1ccccc1)c1ccccc1O (stereo unspecified)	2	3	-1	2	3.8*	9
COC(=O)CCC(=O)OC	4.4*	2	-1	2	0	0
Cc1onc(-c2c(F)cccc2Cl)c1C(=O)NC1CC1	0	1	-1	1	1	0
CC(C)(C)OC(=O)NCc1cc(F)ccc1/C=C/S(=O)(=O)NC1CCCC1	nt	-1	-2	nt	-2	-2
COc1cccc(COc2ccc3ccc(=O)oc3c2)c1	2	0	1.0*	3	1	10
Cc1ccccc1NC(=O)Nc1cc(-c2ccccc2)nn1C	6.6*	1	-1	3	0	1
CCc1ccc(N2CC34C=CC(O3)C(C(=O)OC)C4C2=O)cc1 (stereo unspecified)	4.4*	-1	-1	2	1	-1
CC1CCN(S(=O)(=O)c2ccc(Cl)cc2)CC1	-1	0	-1	0	-1	1
CN(Cc1ccccc1F)C(=O)C1CCCN(c2ncccn2)C1 (stereo unspecified)	nt	-2	-1	nt	-1	3
O=C(COC(=O)c1cc(Cl)ccc1Cl)NC1CCCC1	1	1	-1	2	0	2
CCNc1nc(NCC)nc(N/N=C(\C)c2ccc(OC)cc2)n1	-2	-1	-1	0	-1	-1
CCC(=O)Nc1ccc(S(=O)(=O)Nc2nccs2)cc1	4.3*	0	0	-1	1	0
SMILES	DAX1 inh-1	hcDAF12 agonist	ssDAF12 agonist	FXN GAA850 act	DAX1 inh-2	hgDAF-12 ag
COc1cccc(C(=O)Nc2ccccc2)c1	2	1	-1	1	1	6
COc1ccc(/[N+]([O-])=C/c2ccco2)cc1	3	2	0	6	2	10*
CC(=O)C1=C(C)NC(SCC(=O)c2ccc(F)cc2)=C(C#N)C1CC(C)C (stereo unspecified)	-1	-1	-1	3	1	12*
CCCSc1nsc(NC(=O)c2cccnc2OCC)n1	5.8*	1	0	3	0	5
COc1ccc(S(=O)(=O)N2CCN(CC(=O)c3c(N)n(C)c(=O)n(C)c3=O)CC2)cc1OC	5.2*	-1	-1	1	-1	3
CC(C)Oc1cccc(C(=O)C2CCCN(C(=O)c3ccsc3)C2)c1 (stereo unspecified)	0	-1	-1	2	0	-1
Cc1cccc(C2N=C(N)Nc3nc4ccccc4n32)c1 (stereo unspecified)	4.8*	1	-1	0	0	0
C/C(=N\NC(=O)c1ccc2c(c1)OCO2)c1ccc2c(c1)OCO2	2	0	-1	0	0	4
CC(=O)c1cccc(Nc2ccc(-c3ccccc3F)nn2)c1	0	4	-1	5	3.8*	9
C/C(=N\Nc1ccc(Cl)cc1)c1ccncc1	1	2	-1	0	0	2
Cn1c2ccccc2c2nnc(SCC(N)=O)nc21	-2	1	0.9*	4	0	1
CCc1ccc(OCC(=O)N/N=C/c2cc([N+](=O)[O-])ccc2N2CCCCCC2)cc1	-2	0	0	3	0	0
C(=C\c1cc(/C=C/c2ccccc2)ncn1)/c1ccccc1	5.0*	3	0	3	1	4
Cn1nccc1-c1ccc(C(=O)NCc2ccco2)c2occc12	nt	1	0	1	3	13*
Cc1ccc(C(=O)OCC(=O)Nc2cc(C(C)(C)C)no2)c(C)c1	1	-1	-1	0	3.6*	-1
COCC#Cc1ccc(CC[C@H]2O[C@H]3CC[C@@H](CO)O[C@H]3C[C@H]2n2cc(C(C)(C)O)nn2)cc1	nt	0	-1	nt	0	-1
COc1ccc(C(=O)c2c(O)cc(-c3ccc(OC)cc3)oc2=O)cc1	1	-3	-1	-1	-1	2
O=C(NCCCN1CCOCC1)C(=O)N/N=C/c1ccc2c(c1)OCO2	4.4*	-1	-1	0	0	-1
COc1ccc(C(=O)N/N=C/c2ccc(SC)cc2)cc1	0	-2	-1	1	0	11*
CCn1c(SCC(=O)Nc2ccc3c(c2)OCCO3)nnc1C1CC1	1	-1	-1	-1	-1	2
Fc1ccc(F)c(C2=NNC(=NCC3CCCO3)SC2)c1 (stereo unspecified)	2	5	0	3	1	12*
COc1cccc(NC(=O)CSc2nc3c([nH]c4ccccc43)c(=O)n2C)c1	-1	6.4*	0	2	0	5
Nc1ccc(Cl)c(-c2nc3ncccc3o2)c1	0	-2	-1	0	0	3
CCn1c(CNC(=O)Cc2ccc(OC)cc2)nnc1SCC(=O)NC1CCCCC1	0	0	1.0*	1	0	-1
CC(=O)c1ccc(NC(=O)CN2C(=O)NC(C)(C3CCCCC3)C2=O)cc1 (stereo unspecified)	1	1	-1	2	0	0
COc1ccc(C(=O)Nc2cccc(NC(C)=O)c2)cc1	nt	0	0	1	1	3

High-throughput results deposited in PubChem by The Scripps Research Institute Molecular Screening Center.
